# Laboratory results reported in PubChem BioAssay (NCI).
# Compounds without any hit were thinned out: in the full panel of roughly 79,000, 15% have a hit. A number with no mark means an inactive call. Calls of active or inactive are those of the source. No stated cut-off is given here; in the data, active means growth inhibition above about 70%; inactive means the rest.
# What was measured:
# [1] = NCI Yeast Anticancer Drug Screen. Data for the rad50 strain (AID 155);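 further: 0% = growth of vehicle-only cultures of the same strain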; details: S. cerevisiae rad50 strain growth inhibition, stronger effect = higher value
# In short: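 Vehicle-treated cultures provide the reference for the growth inhibition reported for compound-exposed, repair-deficient yeast.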
# [2] = NCI Yeast Anticancer Drug Screen. Data for the mec2-1 strain (AID 157); details: S. cerevisiae mec2-1 strain, stronger effect = higher value
# In short: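 Test agents were screened against the mec2-1 yeast strain, with defined DNA repair or cell cycle alteration. Growth was scored as inhibition against vehicle-only controls.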
# [3] = NCI Yeast Anticancer Drug Screen. Data for the sgs1 mgt1 strain (AID 161);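 further: 0% = growth of cultures given vehicle only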; details: S. cerevisiae sgs1 mgt1 strain, stronger effect = higher value
# In short: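 Mutant yeast exposed to compound; growth scored against vehicle-only wells.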
# [4] = NCI Yeast Anticancer Drug Screen. Data for the cln2 rad14 strain (AID 165);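 further: 0% = growth equal to vehicle treated cultures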; details: S. cerevisiae cln2 rad14 strain, stronger effect = higher value
# In short: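 Growth of compound-exposed yeast (cln2 rad14 genotype) measured and expressed as inhibition relative to vehicle.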
# [5] = NCI Yeast Anticancer Drug Screen. Data for the bub3 strain (AID 167); details: S. cerevisiae bub3 mutant strain, stronger effect = higher value
# In short: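 Mutant yeast screening strain plus compound; vehicle-treated cultures serve as the 0% inhibition reference.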
# [6] = NCI Yeast Anticancer Drug Screen. Data for the mlh1 rad18 strain (AID 175); details: S. cerevisiae mlh1 rad18 strain growth inhibition, stronger effect = higher value
# In short: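 In this whole-cell yeast screen, a strain with altered DNA damage repair is challenged with compound, and its growth is measured against matched vehicle-treated controls.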
# [7] = at 5.0 µM (retest, dose inferred, filed as 0.5)
# [8] = at 50.0 µM (retest, dose inferred, filed as 5.0)
Structure (SMILES),"growth inhibition [1, 7]","growth inhibition [1, 8]",growth inhibition ([1]; at 50.0 µM),"growth inhibition [2, 7]","growth inhibition [2, 8]",growth inhibition ([2]; at 50.0 µM),"growth inhibition [3, 7]","growth inhibition [3, 8]",growth inhibition ([3]; at 50.0 µM),"growth inhibition [4, 7]","growth inhibition [4, 8]",growth inhibition ([4]; at 50.0 µM),"growth inhibition [5, 7]","growth inhibition [5, 8]",growth inhibition ([5]; at 50.0 µM),"growth inhibition [6, 7]","growth inhibition [6, 8]",growth inhibition ([6]; at 50.0 µM)
c1ccc2c(B(c3cccc4ccccc34)c3cccc4ccccc34)cccc2c1,0%,98% (active),99.1% (active),14%,99% (active),98.9% (active),-20%,99% (active),98.7% (active),3%,98% (active),98.7% (active),-4%,99% (active),98.8% (active),0%,98% (active),97.4% (active)
COc1ccc(C(=O)O)c(-c2c(C(=O)O)ccc(OC)c2OC(C)=O)c1,3%,1%,16.5%,-5%,9%,3.05%,-18%,7%,-3.85%,2%,-2%,63.7%,0%,-5%,73% (active),14%,13%,54.6%
O=C1NC(=Nc2ccccc2)C(=Nc2ccccc2)N1c1ccccc1,-8%,99% (active),87.8% (active),-7%,98% (active),90.8% (active),-7%,99% (active),85.6% (active),-33%,94% (active),85.8% (active),-36%,99% (active),89.5% (active),-2%,99% (active),85.9% (active)
O=C1CCCC/C1=C\c1ccc(Br)cc1,1%,96% (active),80.2% (active),-21%,99% (active),86.7% (active),-28%,99% (active),90.7% (active),9%,95% (active),88.3% (active),-55%,99% (active),89.4% (active),-17%,99% (active),92.7% (active)
CCOC(=O)c1cnc2ccc(C3CCCCC3)cc2c1Nc1ccc2c(c1)OCO2,-15%,91% (active),11.1%,-4%,95% (active),-8.35%,-23%,96% (active),5.15%,-9%,92% (active),-12.8%,3%,93% (active),-7.25%,-3%,93% (active),25.4%
O=C(NNc1ncccn1)c1ccc(C(=O)NNc2ncccn2)cc1,-2%,99% (active),2.75%,0%,100% (active),2.1%,-3%,100% (active),41.5%,7%,99% (active),-25.6%,3%,99% (active),-2.6%,2%,99% (active),21.4%
CC1=CC(=O)[C@@H](O)[C@]2(C)[C@H]3[C@@]4(O)OC[C@]35[C@H]([C@@H](C)[C@H]4O)[C@@H](OC(=O)C(C)(C)CO)C(=O)O[C@@H]5C[C@@H]12,10%,44%,90.7% (active),15%,45%,90.8% (active),6%,40%,88.3% (active),17%,51%,90.5% (active),6%,39%,92.2% (active),6%,51%,-7.05%
O=C1c2ccccc2C(=O)c2c1ccc(O)c2O.[Cu],87% (active),92% (active),98% (active),41%,95% (active),96.7% (active),99% (active),96% (active),96.9% (active),26%,91% (active),33.1%,86% (active),94% (active),93.6% (active),66%,94% (active),96.8% (active)
CC1=CC(O)(c2ccc(-c3ccccc3Cl)cc2)OC1=O (stereo not given),-8%,90% (active),90.2% (active),0%,96% (active),94.8% (active),-1%,88% (active),92.1% (active),-19%,87% (active),90.9% (active),-11%,95% (active),89.3% (active),-9%,94% (active),96.3% (active)
C/C(=N\NC(N)=S)C(CN1CCCCC1)C(C1=C(O)c2ccccc2OC1)c1ccccc1 (stereo not given),10%,38%,64.7%,6%,45%,63%,19%,67%,68.5%,22%,62%,53.7%,32%,70% (active),71.8% (active),20%,55%,67.5%
N#CSc1ccc(O)cc1,0%,95% (active),94.3% (active),1%,97% (active),96.2% (active),4%,97% (active),92.6% (active),3%,97% (active),93.8% (active),0%,96% (active),96.4% (active),1%,95% (active),93.3% (active)
Clc1ccc2nc(CCSCCc3nc4ccc(Cl)cc4[nH]3)[nH]c2c1,5%,97% (active),87.8% (active),7%,98% (active),98.7% (active),7%,97% (active),82% (active),-15%,99% (active),59.9%,-10%,98% (active),94.8% (active),0%,98% (active),97.9% (active)
Oc1cc(O)cc(O)c1,10%,76% (active),15.7%,-2%,18%,-4.05%,0%,19%,12.3%,5%,17%,7.85%,-4%,6%,69%,-5%,16%,23.3%
O=C(O)c1ccc2cc3ccccc3cc2c1,-16%,65%,75.9% (active),5%,48%,47.4%,-10%,50%,63%,-49%,42%,61.9%,-29%,30%,62.4%,-24%,58%,54.1%
CCN(CC)CCC(=O)OC1C(C)=CC(C)C(=O)CC(C(C)CC2CCC(O)C(OC)C2)OC(=O)C2CCCCN2C(=O)C(=O)[C@@]2(O)OC(CCC2C)CC(OC)\C(C)=C/C=C/C=C/C(C)CC(C)C(=O)C1OC (stereo not given in full),40%,97% (active),90.9% (active),26%,98% (active),93% (active),96% (active),96% (active),93.4% (active),94% (active),95% (active),87.7% (active),53%,98% (active),92.8% (active),97% (active),97% (active),92.2% (active)
Cc1ccc(NNC(=O)C(O)C(O)C(O)C(O)CO)cc1 (stereo not given),98% (active),98% (active),-2.2%,99% (active),99% (active),2.6%,99% (active),99% (active),7.85%,99% (active),99% (active),41.8%,98% (active),99% (active),8.25%,99% (active),99% (active),1.2%
COc1ccc2c(C#N)cc3c(c[n+](C)c4ccccc34)c2c1,25%,78% (active),92% (active),13%,58%,86.4% (active),19%,71% (active),87.8% (active),15%,48%,80.7% (active),-2%,65%,78% (active),21%,83% (active),92% (active)
CSc1ccc(NC(=S)SC(C)C)cc1Cl,15%,98% (active),99% (active),1%,99% (active),99.3% (active),19%,99% (active),99.4% (active),-32%,97% (active),99% (active),-6%,99% (active),99.4% (active),19%,99% (active),99% (active)
CCCC1(C)C(C#N)(C#N)C1(C#N)C#N,98% (active),98% (active),98.5% (active),96% (active),99% (active),99.3% (active),98% (active),99% (active),99.3% (active),99% (active),99% (active),99.1% (active),99% (active),99% (active),99% (active),99% (active),99% (active),99.2% (active)
CN(C)c1cc(N(C)C)c2cc(-c3ccccc3)sc2n1,11%,98% (active),75.7% (active),3%,99% (active),17.2%,5%,95% (active),94.6% (active),-11%,82% (active),7.65%,-5%,93% (active),64%,1%,94% (active),63%
